The values that follow come from PubChem BioAssay.

Experiment [1] is described as follows: optical density shifts of acrAB sulA E. coli – strain DRC41, OD650, 48 h, E. coli filamentation inducer project, primary screen (AID 1152).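 Also: E. coli MC1000 strain DRC41 lacking acrAB efflux pump and sulA.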 Particulars: higher = more signal, called active from +8 up or from −8 down.
The nature of experiment [2]: probe aLefty1 binding on compound microarray – biochemical, small-molecule microarray, 635/667 nm fluorescence, primary screen (AID 1153).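 Also: score merges spot fluorescence with signal-to-noise ratio from the scanned slide images.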 Particulars: higher = more signal.
Experiment [3] can be described thus: plasmodial surface anion channel blockers, osmotic lysis – cell-based, P. falciparum Indochina, OD700, 1 h, primary screen (AID 1154). Particulars: P. falciparum Indochina infected RBC osmotic lysis, higher = more signal, called active from +8 up or from −8 down.
Experiment [4] can be described thus: plasmodial surface anion channel blockers, osmotic lysis – cell-based, P. falciparum Indochina, OD700, 2 h, primary screen (AID 1155).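 Also: lysis reports solute entry through the parasite surface anion channel PSAC.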 Conditions: P. falciparum Indochina infected erythrocytes, higher = more signal, called active from +8 up or from −8 down.
Experiment [5] in a line: changes in parasitized red cell lysis, either direction – P. falciparum Indochina, OD700, 3 h, PSAC antagonist project, primary screen (AID 1156). Particulars: P. falciparum-infected erythrocytes, osmotic lysis, higher = more signal, called active from +8 up or from −8 down.
Experiment [6] is described as follows: plasmodial surface anion channel blockers, osmotic lysis – cell-based, P. falciparum Indochina, OD700, 18 h, primary screen (AID 1157). Particulars: P. falciparum Indochina infected erythrocytes, osmotic lysis OD700, 18 h; higher = more signal, called active from +8 up or from −8 down.
A short description of experiment [7]: S6 kinase pathway phospho-S6 level changes – cell-based, A549, cytoblot, luminescence, serum-stimulated, primary screen (AID 1158).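 Also: serum-stimulated A549 lung adenocarcinoma cells; signal is phosphorylated S6 detected by cytoblot immunostaining with HRP secondary.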 Particulars: 5 h, higher = more signal.
Experiment [8] has as its target NADPH oxidase 2 (Homo sapiens) (UniProt P04839). Kind of experiment: compounds shifting NOX2 Amplex Red fluorescence – cell-based, HEK293-NOX2, PMA-stimulated, NOX inhibitor project, primary screen (AID 1159). Also: test concentration not given here. Particulars: 45 min, higher = more signal, called active from +8 up or from −8 down.
Experiment [9] addresses NADPH oxidase 4 (Homo sapiens) (UniProt Q9NPH5). Kind of experiment: compounds shifting NOX4 Amplex Red fluorescence – cell-based, HEK293-NOX4, tetracycline-induced, NOX inhibitor project, primary screen (AID 1160). Conditions: HEK293-NOX4, Amplex Red H2O2 fluorescence, 45 min; higher = more signal, called active from +8 up or from −8 down.
Experiment [10] deals with NADPH oxidase 5 (Homo sapiens) (UniProt Q96PH1). Kind of experiment: compounds shifting NOX5 Amplex Red fluorescence – cell-based, HEK293-NOX5, NOX inhibitor project, primary screen (AID 1161). Conditions: HEK293-NOX5, ionomycin, 45 min, higher = more signal.
A short description of experiment [11]: compound effects on lung adenocarcinoma cell viability – A549, calcein-AM fluorescence, 48 h, basal, profiling panel (AID 1162). Also: test concentration not given here. Particulars: higher = more signal.
Experiment [12] in a line: compound effects on differentiated 3T3-L1 adipocyte viability – cell-based, 3T3-L1 adipocytes, calcein-AM fluorescence, 48 h, basal, profiling panel (AID 1163). Also: test concentration not given here. Conditions: 3T3-L1 adipocytes viability, higher = more signal.
Experiment [13] is described as follows: compound effects on hepatocellular carcinoma cell viability – HepG2, calcein-AM fluorescence, 48 h, basal, profiling panel (AID 1164). Also: test concentration not given here. Particulars: higher = more signal.
The nature of experiment [14]: compound effects on multiple myeloma cell viability – MM1S, calcein-AM fluorescence, 48 h, basal, profiling panel (AID 1165).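 Also: viability of MM1S multiple myeloma cells under basal unstimulated conditions; test concentration not given here.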 Particulars: higher = more signal.
A short description of experiment [15]: calcein-AM signal in unstimulated myeloma cells – cell-based, calcein-AM fluorescence, 48 h, PK04 Diversity Set, profiling panel (AID 1166).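 Also: cells grown under basal conditions without added stimulus; test concentration not given here.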 Particulars: RPMI8226 myeloma viability, higher = more signal.
A short description of experiment [16]: JC-1 mitochondrial signal, unstimulated HepG2 cells – cell-based, JC-1 fluorescence, 24 h, 100 nL compound, profiling panel (AID 1167). Also: test concentration not given here. Conditions: HepG2 mitochondrial potential, higher = more signal.
The nature of experiment [17]: JC-1 mitochondrial signal, unstimulated adipocytes – cell-based, JC-1 fluorescence, 3T3-L1 adipocytes, 24 h, 100 nL compound, profiling panel (AID 1168). Also: test concentration not given here. Conditions: JC-1 mitochondrial fluorescence, higher = more signal, called active from +8 up or from −8 down.
Experiment [18] can be described thus: JC-1 mitochondrial signal, unstimulated myeloma cells – cell-based, JC-1 fluorescence, RPMI8226, 24 h, 100 nL compound, profiling panel (AID 1169). Also: test concentration not given here. Conditions: JC-1 mitochondrial potential fluorescence, higher = more signal.
Experiment [19] is described as follows: JC-1 mitochondrial signal, unstimulated MM1S myeloma – cell-based, JC-1 fluorescence, 24 h, 100 nL compound, profiling panel (AID 1170). Also: test concentration not given here. Particulars: MM1S mitochondrial potential, higher = more signal.
Experiment [20] is described as follows: resazurin metabolic signal in A549 cells – cell-based, resazurin fluorescence, 24 h, PK04 Diversity Set, profiling panel (AID 1171). Also: test concentration not given here. Particulars: A549 viability, higher = more signal, called active from +8 up or from −8 down.

The structures appear in SMILES notation. Activity calls are given as the source filed them.

Chain of NADPH oxidase 5 (Homo sapiens) (Q96PH1 whole entry, looked up): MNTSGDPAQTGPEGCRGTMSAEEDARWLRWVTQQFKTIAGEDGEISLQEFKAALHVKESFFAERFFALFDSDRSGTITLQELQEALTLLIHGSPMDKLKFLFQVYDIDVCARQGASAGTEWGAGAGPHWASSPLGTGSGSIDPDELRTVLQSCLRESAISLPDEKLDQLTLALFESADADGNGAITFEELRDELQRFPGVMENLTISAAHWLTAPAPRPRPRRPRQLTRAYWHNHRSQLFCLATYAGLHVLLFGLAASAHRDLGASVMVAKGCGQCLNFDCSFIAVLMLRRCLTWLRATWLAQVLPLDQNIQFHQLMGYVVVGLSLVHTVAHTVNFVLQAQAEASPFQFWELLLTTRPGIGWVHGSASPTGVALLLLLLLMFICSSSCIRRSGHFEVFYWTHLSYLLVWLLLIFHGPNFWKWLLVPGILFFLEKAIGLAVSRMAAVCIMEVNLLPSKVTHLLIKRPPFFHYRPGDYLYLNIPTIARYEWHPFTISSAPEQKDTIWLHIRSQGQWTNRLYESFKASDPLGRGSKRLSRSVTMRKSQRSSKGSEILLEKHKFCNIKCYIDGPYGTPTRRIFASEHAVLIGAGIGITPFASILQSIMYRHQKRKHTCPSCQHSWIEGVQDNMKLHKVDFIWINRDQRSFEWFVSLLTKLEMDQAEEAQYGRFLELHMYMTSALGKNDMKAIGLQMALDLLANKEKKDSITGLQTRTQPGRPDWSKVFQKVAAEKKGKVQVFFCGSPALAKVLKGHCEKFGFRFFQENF
Chain of NADPH oxidase 2 (Homo sapiens) (P04839 whole entry, looked up): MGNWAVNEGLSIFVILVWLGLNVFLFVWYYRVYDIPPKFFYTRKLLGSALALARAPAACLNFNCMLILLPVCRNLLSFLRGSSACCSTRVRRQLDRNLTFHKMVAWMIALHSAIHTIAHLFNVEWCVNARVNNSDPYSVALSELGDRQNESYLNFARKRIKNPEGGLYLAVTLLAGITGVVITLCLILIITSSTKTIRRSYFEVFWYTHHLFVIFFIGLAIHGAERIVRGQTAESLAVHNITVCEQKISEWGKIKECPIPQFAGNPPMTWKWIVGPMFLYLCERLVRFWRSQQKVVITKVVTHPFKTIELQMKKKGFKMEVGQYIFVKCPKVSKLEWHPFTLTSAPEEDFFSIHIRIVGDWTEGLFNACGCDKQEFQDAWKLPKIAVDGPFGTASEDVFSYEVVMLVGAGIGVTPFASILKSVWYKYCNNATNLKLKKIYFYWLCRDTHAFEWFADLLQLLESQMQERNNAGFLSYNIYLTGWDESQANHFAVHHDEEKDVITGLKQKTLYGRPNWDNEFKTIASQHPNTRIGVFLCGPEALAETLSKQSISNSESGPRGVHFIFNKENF
Chain of NADPH oxidase 4 (Homo sapiens) (Q9NPH5 whole entry, looked up): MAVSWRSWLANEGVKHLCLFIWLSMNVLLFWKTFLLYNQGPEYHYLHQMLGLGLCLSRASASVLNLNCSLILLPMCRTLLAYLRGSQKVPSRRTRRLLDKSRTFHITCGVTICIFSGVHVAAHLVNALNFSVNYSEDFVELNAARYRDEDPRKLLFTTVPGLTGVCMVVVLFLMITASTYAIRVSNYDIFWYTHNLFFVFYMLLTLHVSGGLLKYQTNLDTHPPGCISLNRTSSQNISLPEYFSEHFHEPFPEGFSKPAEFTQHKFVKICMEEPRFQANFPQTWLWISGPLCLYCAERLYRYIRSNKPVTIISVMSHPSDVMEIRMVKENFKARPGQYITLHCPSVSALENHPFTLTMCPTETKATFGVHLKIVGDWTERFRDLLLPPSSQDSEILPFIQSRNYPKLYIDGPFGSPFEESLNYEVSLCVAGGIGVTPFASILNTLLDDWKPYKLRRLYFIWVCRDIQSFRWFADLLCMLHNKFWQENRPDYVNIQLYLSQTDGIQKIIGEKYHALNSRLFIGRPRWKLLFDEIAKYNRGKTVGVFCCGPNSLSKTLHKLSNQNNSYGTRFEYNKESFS

For the compound `CCOC(=O)C1=CCC(c2cc3ccccc3[nH]2)NC1` (stereo not given), the z-score in experiment [1] is -0.92 (inactive); in experiment [3] it was 6.29 (inactive); in experiment [4] it was 1.16 (inactive); in experiment [5] it was 2.48 (inactive); in experiment [6] it was 0.829 (inactive); in experiment [7], 0.0315. Further, the z-score in experiment [8] was -0.246 (inactive); in [9] it was 0.0972 (inactive); in [10], 0.287; in [11], -0.35; in experiment [12] it was -0.709; in [13], 1.08. For the same compound, the z-score in experiment [14] is 1.13; in experiment [15], 0.255; in experiment [16], 0.4; in [17], 1.17 (inactive); in experiment [18] it was -0.0143; in [19], -1.26. The z-score in [20] is -0.412 (inactive). In experiment [2], this compound displayed a composite z-score of 0.3.
With `CC(C)(C)OC(=O)CC[C@]1(C(N)=O)COC(c2ccc(OCCCO)cc2)=N1`, the z-score is 0.311 (inactive) in experiment [1]; 0.75 (inactive) in [3]; -0.267 (inactive) in experiment [4]; 0.295 (inactive) in experiment [5]; 0.0515 (inactive) in experiment [6]; -0.777 in experiment [7]. In addition, the z-score was 0.381 (inactive) in experiment [8]; -0.585 (inactive) in experiment [9]; 0.612 in experiment [10]; 0.371 in experiment [11]; 0.0132 in [12]; 0.0668 in experiment [13]. Besides, the z-score in experiment [14] was 0.909; in [15], -0.881; in [16] it was -0.143; in experiment [17], -0.0265 (inactive); in [18] it was 0.484; in experiment [19] it was -0.284. In experiment [20], the z-score is -1.05 (inactive). In addition, the composite z-score in experiment [2] amounted to 0.802.
On to `CCOC(=O)NN=C1C[C@@H](O)[C@@H](O)[C@@H]2[C@@H]3C(=O)N(C4CCCCC4)C(=O)[C@@H]3CC[C@@H]12`, for which the z-score in [1] was -0.0671 (inactive); in experiment [3], 1.61 (inactive); in experiment [4] it was 0.0554 (inactive); in experiment [5], -1.02 (inactive); in [6], -0.039 (inactive); in experiment [7], 0.492. In addition, the z-score is -0.000129 (inactive) in [8]; 0.328 (inactive) in experiment [9]; -0.121 in experiment [10]; -0.117 in experiment [11]; -0.091 in [12]; -0.281 in experiment [13]. For the same compound, the z-score in [14] was 0.0416; in [15], -0.771; in [16] it was -0.426; in experiment [17] it was -0.61 (inactive); in experiment [18], -0.0516; in experiment [19], 0.134. Also, the z-score in [20] was -0.361 (inactive). Further, the composite z-score in experiment [2] was -0.147.
`O=C1[C@H]2[C@H]3[C@H](O)[C@H](O)CC(=NOCc4ccccc4)[C@H]3CC[C@H]2C(=O)N1c1cccc(Oc2ccccc2)c1`: the z-score in experiment [1] is 0.0144 (inactive); in experiment [3], 6.64 (inactive); in experiment [4], 1.42 (inactive); in experiment [5], 0.969 (inactive); in experiment [6], 0.525 (inactive); in [7], -0.219. Besides, the z-score was -1.86 (inactive) in [8]; -1.01 (inactive) in experiment [9]; -3.91 in experiment [10]; 0.382 in experiment [11]; -0.921 in experiment [12]; -0.6 in [13]. For the same compound, the z-score in experiment [14] is -0.641; in experiment [15] it was 0.907; in [16], -0.988; in experiment [17], 0.394 (inactive); in [18], 0.341; in experiment [19] it was -0.721. The z-score in [20] was 0.188 (inactive). Moreover, the composite z-score in [2] was -0.0193.
Take `CCOC(=O)CCN1C(=O)[C@H]2[C@H]3[C@H](O)C=CC(=O)[C@@H]3CC[C@H]2C1=O`: the z-score in experiment [1] is -0.221 (inactive); in experiment [3], -0.0882 (inactive); in experiment [4] it was 0.501 (inactive); in experiment [5] it was -0.233 (inactive); in experiment [6], 0.352 (inactive); in [7] it was 0.146. Moreover, the z-score is 1.22 (inactive) in experiment [8]; 0.463 (inactive) in experiment [9]; -0.244 in [10]; 0.0872 in [11]; 0.0636 in experiment [12]; 0.338 in [13]. The z-score was -0.921 in experiment [14]; 0.586 in experiment [15]; 0.0469 in [16]; 0.53 (inactive) in experiment [17]; 0.203 in experiment [18]; 0.176 in [19]. For the same compound, in [20], the z-score was 0.289 (inactive). The compound further yielded a composite z-score in experiment [2] of 0.0479.
